# From PubChem
# GLP1R ag – qHTS of GLP-1 Receptor Agonists. Glucagon-like peptide 1 receptor (Homo sapiens), P43220. hit rate 0.007% among 380,000. Potency, µM (series often up to 45.6 µM), inactives show at the top dose activation, most hits filed as activators. HEK293 GLP-1R CRE-luciferase, luminescence, 4-6 h; cells express a hypersensitive GLP-1R form; further: potency means the concentration at half of the fitted maximal effect; % of control where 0% means no effect
# Target sequence (P43220 whole entry, looked up): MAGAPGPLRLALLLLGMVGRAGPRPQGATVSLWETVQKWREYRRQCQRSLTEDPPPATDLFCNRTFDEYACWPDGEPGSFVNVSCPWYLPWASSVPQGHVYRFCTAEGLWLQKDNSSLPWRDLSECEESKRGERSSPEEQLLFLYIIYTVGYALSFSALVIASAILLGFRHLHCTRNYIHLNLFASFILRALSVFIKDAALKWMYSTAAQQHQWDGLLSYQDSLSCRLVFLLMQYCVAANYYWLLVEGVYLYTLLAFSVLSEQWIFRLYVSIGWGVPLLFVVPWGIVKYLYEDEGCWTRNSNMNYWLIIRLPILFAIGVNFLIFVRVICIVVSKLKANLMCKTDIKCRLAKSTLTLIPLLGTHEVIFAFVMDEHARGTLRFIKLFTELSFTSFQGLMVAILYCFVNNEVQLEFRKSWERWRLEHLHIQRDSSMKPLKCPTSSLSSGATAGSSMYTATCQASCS
# GLP-1R inv ag – qHTS of GLP-1 Receptor Inverse Agonists (Inhibition Mode). Glucagon-like peptide 1 receptor (Homo sapiens), P43220. HEK293 GLP-1R CRE-luciferase, luminescence, 24 h; GLP-1R form is constitutively active. Potency, µM (titrated, usually from 38.3 µM), for inactives: at the top dose activity change, negative = inhibition, actives largely listed as inhibitors. hit rate 1.6% among 410,000; further: potency means the concentration at half of the fitted maximal effect; on the % scale 0 is the no-effect control and ±100 the full control effect; nearly all actives have a fitted effect of over 55% in size
#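 Readout was luciferase luminescence, measured 12 min after detection reagent at room temperature. Beforehand, GLP-1R reporter HEK293 cells had sat 12 h, then received compounds for 24 hr at 37 deg C.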
# DRD3 antagonist – qHTS of D3 Dopamine Receptor Antagonist: qHTS; D(3) dopamine receptor (Homo sapiens), P35462; D3R cells, DiscoveRx beta-arrestin luminescence, antagonist mode; active compounds read low; max response, negative = inhibition, %; hit rate 2.5% among 360,000; AID 652054, 2013; in the data active means max response below about -50%; inconclusive means no clear call, values can overlap the other calls; further: on the % scale 0 is the no-effect control and ±100 the full control effect
#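 Cells expressing the human receptor were seeded at 1500 cells/well, incubated overnight at 37 degrees C in 5% CO2, then exposed to library compounds with dopamine controls for 90 minutes at 37 degrees C before luminescent detection.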
# GLP1R cytotox – qHTS of GLP-1 Receptor Inverse Agonists: Cytotox Screen; HEK293 cAMP-luciferase reporter cells, luminescence, 24 h; Potency, µM (doses to about 38.3 µM), for inactives: top-dose activity change, negative = inhibition, actives largely listed as inhibitors; hit rate 0.13% among 410,000;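 further: loss of luciferase light is scored as toxicity; potency means the concentration at half of the fitted maximal effect; on the % scale 0 is the no-effect control and ±100 the full control effect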
#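 1536-well qHTS counterscreen of the MLSMR; 200 cells/uL, 12 h pre-incubation, 23 nL cpd, 24 h at 37 deg C 5% CO2, luciferase detection reagent, 12 min RT, luminescence. Inhibition = undesired.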
# ClpP mod – qHTS Assay for Activators of ClpP | ATP-dependent Clp protease proteolytic subunit (Bacillus subtilis (strain 168)), P80244 | purified B. subtilis ClpP, FRET peptide cleavage, 20 min | Potency, µM (series often up to 57.5 µM), inactives show top-dose activity change, negative = active | hit rate 1.9% among 340,000 | AID 651965, 2013; active means well fitted falling curve with a large enough effect; inconclusive means small, poorly fitted or top-dose-only effect; inactive means no such curve, though single readings can be large or run the other way; further: potency means the concentration at half of the fitted maximal effect; the source files actives as falling curves though it sought activators and does not explain the sign; nearly all actives have a fitted effect of over 65% in size
# Target sequence (P80244 whole entry, looked up): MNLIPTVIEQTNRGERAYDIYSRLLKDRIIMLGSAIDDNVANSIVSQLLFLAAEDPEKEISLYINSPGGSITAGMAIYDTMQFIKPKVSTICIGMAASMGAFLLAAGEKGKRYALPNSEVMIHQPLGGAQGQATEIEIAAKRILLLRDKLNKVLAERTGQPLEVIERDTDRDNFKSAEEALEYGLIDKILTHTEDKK
#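 ClpP 10 microg/mL final, pH 8 Tris/KCl buffer with BSA, glycerol, Tween-20; compound pinned in; FRET-FV substrate; RT 20 min; Ex320/Em430; ΔFRET vs ADEP 5.8 microM, DMSO, no enzyme.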
# D3 ag – qHTS of D3 Dopamine Receptor Agonist: qHTS | D3R DiscoveRx beta-arrestin cells, luminescence, 90 min | max activation, % | hit rate 0.58% among 410,000 | AID 652048, 2013; in the data active means max activation above about 30%; further: 0% is about no effect
#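 Cells at 1500/well, incubated overnight, then treated with pinned compounds (dopamine as control) for 90 min at 37 degrees C. DiscoveRx reagent added for 30 - 60 minutes at room temperature; luminescence read.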
# Starred values were filed as active, the others as inactive; u = inconclusive; x = no result given. Rows were chosen to be rich in hits. Some 5.7% of all compounds tested hit in one or more screens of this group. Unless noted, the call rests on the fitted dose curve; in most records, active means well fitted curve in the direction sought with a large enough effect; inconclusive means small, poorly fitted or top-dose-only effect, or another doubt; inactive means no such curve, though single readings can be large; an effect the other way counts as inactive or inconclusive.
SMILES,GLP1R ag,GLP-1R inv ag,DRD3 antagonist,GLP1R cytotox,ClpP mod,D3 ag
COCCn1c(SCc2ccccc2F)nc2c([nH]c3ccccc32)c1=O,-8%,-8%,x,8%,8%,0
CCOC(=O)c1cccc(NC(=O)c2cc(C)nc3c2c(C)nn3-c2ccc(C)cc2)c1,x,u,x,4%,u,13
O=[N+]([O-])c1cc(-c2csc(NCCc3nc4cc(Cl)c(N5CCCCC5)cc4n3CCCO)n2)ccc1Cl,-1%,2.2µM*,27,-20%,-2%,15
CC(NS(=O)(=O)c1ccc(Br)cc1)C(=O)NCc1ccco1 (centres undefined),15%,9%,-13,16%,x,7
COc1ccc(OC)c(NC(=O)CSCc2cnn(-c3ccccc3)c2-n2cccc2)c1,9%,11µM*,0,-3%,32µM*,6
O=C(Nc1ccc(Cl)c([N+](=O)[O-])c1)c1ccc(NCCCN2CCOCC2)c([N+](=O)[O-])c1,8%,14%,10,-3%,-1%,-8
c1cc(CNC2C3CC4CC(C3)CC2C4)ccn1 (centres undefined),0%,-18%,-57*,-8%,x,-16
COc1ccc(OC)c(NC(=O)c2cc(-c3ccc(Cl)s3)nc3ccccc23)c1,-2%,-5%,x,1%,u,-9
COc1cc(-c2cc(C(=O)Nc3ccc(C)c(S(=O)(=O)N4CCOCC4)c3)c3ccccc3n2)cc(OC)c1OC,24%,75%,51,31%,x,33*
O=C(CCN1C(=O)C2C3C=CC(C4CC34)C2C1=O)Oc1ccc(Br)cc1 (centres undefined),3%,-8%,-15,-1%,x,-9
Cc1ccc(CN2CCN(/N=C/c3sccc3C)CC2)c(C)c1,1%,u,u,-8%,28µM*,-13
Cn1c(=O)cc(SCC(=O)NCCCN2CCN(c3ccccc3F)CC2)c2ccccc21,3%,-18%,-71*,-4%,-27%,-5
Cc1ccc2c(c1C)NC(=O)CC2c1ccc(Cl)cc1Cl (centres undefined),4%,32%,x,0%,2%,3
COc1ccc(-c2noc(-c3ccc(NCc4ccccc4OC)c([N+](=O)[O-])c3)n2)cc1,x,-6%,x,-13%,0%,6
COc1ccc2nc(NC(=O)CN3CCN(C)CC3)sc2c1,-3%,-23%,-59*,-10%,-2%,3
Cc1ccc(C(=O)Nc2cccc(C(=O)N/N=C/c3ccc(O)cc3)c2)cc1,11%,u,-17,-14%,x,-19
Cc1ccc(-c2nc3ccccc3[nH]2)cc1NC(=S)NC(=O)c1ccccc1Br,3%,u,-51*,-13%,10%,-6
Cc1cccc(C)c1NC(=O)Cn1c(=O)n(CCC(=O)NCc2ccc3c(c2)OCO3)c(=O)c2sccc21,x,3%,x,8%,-1%,8
Cc1noc(C)c1C(=O)NCc1ccccc1,-4%,23%,u,-3%,32µM*,6
Cc1ccc(-n2ncc3c(NC4CCCCCC4)ncnc32)cc1Cl,x,u,x,-3%,32µM*,-4
CCCc1cc(-n2ccnc2C)n2c(nc3ccccc32)c1C#N,5%,27%,20,2%,x,1
CCc1ccc2[nH]c(=O)c(CN(CCO)C(=O)NCc3ccccc3)cc2c1,1%,-1%,9,-6%,-16%,-6
COc1ccc([N+](=O)[O-])cc1NC(=O)CCN1CCN(C)CC1,2%,9%,5,-5%,x,-7
CC(=O)OCC(=O)NCCCOc1cccc(CN2CCCCC2)c1,0%,5%,-81*,2%,1%,-67
COc1ccc(-c2cc3ccccc3n2CC(O)CN2CCOCC2)cc1 (centres undefined),3%,u,u,-6%,8.9µM*,3
SMILES,GLP1R ag,GLP-1R inv ag,DRD3 antagonist,GLP1R cytotox,ClpP mod,D3 ag
O=C(NC(=S)NC1CCN(Cc2ccccc2)CC1)c1ccc(F)cc1,18%,u,u,u,0%,-13
CCCN(CCC)CCCNC(=O)c1ccc2c(c1)N(CC)C(=O)c1ccccc1S2=O (centres undefined),14%,u,-93*,3%,0%,-5
C/C(=N\NC(=O)CN1CCN(S(=O)(=O)c2ccc(C)cc2)CC1)c1cccnc1,-6%,9%,-52*,-2%,1%,-17
Cc1cc2oc(C(=O)Nc3ccc(S(=O)(=O)Nc4onc(C)c4C)cc3)cc(=O)c2cc1C,x,7%,x,20%,-3%,-6
CCOC(=O)c1cccc(NC(=O)N2CCC(CN3CCCCCC3)CC2)c1,x,14%,x,0%,-4%,-15
COc1ccc2[nH]c3c(c2c1)CCN1C(=O)C(CC(=O)NCCN2CCOCC2)C[C@H](C(=O)N2CCCCC2)[C@@]31CCc1ccccc1 (some centres undefined),2%,11%,-9,8%,1%,30*
CC(C)c1cccc(C(C)C)c1OCCCCN1CCCC1,-10%,16%,-58*,1%,1%,-14
CC(=O)Nc1c(C(=O)NCc2ccccc2)nnn1Cc1ccccc1,-1%,-2%,-56*,-5%,2%,2
Oc1ccc(CN2CCCc3ccccc32)c2cccnc12,-23%,-7%,-22,u,2%,8
COc1ccc(-n2ncc(C(C)NS(=O)(=O)c3cc(F)ccc3C)c2C)cc1 (centres undefined),-7%,u,-58*,-1%,-6%,-12
Cc1cccc(NNC(=S)Nc2c(C)cccc2C)c1,9%,3.2µM*,4,u,x,4
O=C(NNC(=S)NC(=O)c1ccccc1Cl)c1cccc([N+](=O)[O-])c1,2%,1%,28,-7%,0%,7
COc1cc(C(=O)Oc2ccccc2/C=N/NC(=O)c2ccc(C)c(Cl)c2)cc(OC)c1OC,-4%,-2%,-16,u,-2%,-1
CN(C)CCNC(=O)c1cc2ccccc2oc1=O,-5%,14%,16,0%,28µM*,7
CCOC(=O)c1c[nH]c2cc(OCC(C)C)c(OCC(C)C)cc2c1=O,-1%,x,x,x,x,3
CCc1ccc(NC(=O)C(=O)NCCc2csc(-c3ccc(C(F)(F)F)cc3)n2)cc1,x,2%,x,1%,-2%,-7
CCCCN(CCCC)c1ccc(Cn2ccc3ccccc32)cc1,x,x,x,x,-4%,x
